This is a sample that favours compounds with a hit; in the whole collection about 2.7% have one here.
GSIS activator: GLuc luminescence reporter in INS-1E cells, primary screen for activators of glucose-dependent secretion of insulin; activation, % at 16.6 µM; actives 0.61% (n = 370,000); INS-1E GLuc reporter insulin secretion, 2-3 h; AID 743287, 2014;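 active = lowest replicate activation of at least 40%, so every replicate reaches that level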;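 also: 0% = median of neutral control wells and 100% = median of IBMX positive control wells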
Env fusion inh: inhibitors of HIV-1 Env-driven cell-cell fusion, primary screen, HeLa-JRFL effector, CEM21 target cells, luciferase | AID 651610, 2012 | actives 1.1% (n = 360,000) | inhibition, % at 12.3 µM;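 active = mean replicate inhibition score of at least 50 and every replicate individually at or above 50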;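 also: 0% = plate neutral controls and 100% = maraviroc near 300 nM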
EWS-Fli inh: EWS/Fli-driven NR0B1 reporter inhibitors, primary screen, A673 cells, NR0B1 luciferase, luminescence, MLPCN library; viability-normalised; inhibition, % at 12.6 µM; actives 0.67% (n = 350,000);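 active = mean inhibition of at least 50% after viability correction, with every replicate also passing that limit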;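 also: firefly luciferase signal divided by Alamar Blue viability fluorescence both relative to DMSO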
PAX8 reporter: inhibitors of PAX8-driven TPO luciferase reporter, primary screen, RMG-I cells, single concentration; inhibition, % at 12.6 µM; AID 652154, 2013; SteadyGlo, 24 h; actives 1.2% (n = 360,000);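 active = mean replicate inhibition at least 60% with every replicate also reaching 60%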;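 also: luciferase light reporting Pax8 driven TPO promoter activity; plate controls were median of neutral control wells for no effect and mitoxantrone controls for full effect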
F508del corr: F508del CFTR correction, initial screen, CFBE line, single point; actives 0.36% (n = 350,000); activity (quench increase), % at 7.58 µM; CFBE cells, YFP halide quenching; stimulated with forskolin plus potentiator P3; % fluorescence drop versus neutral controls;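 active = mean added fluorescence quench of at least 8% versus neutral control, with both replicates also reaching 8%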;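 also: cells transiently co-express mutant CFTR-F508del with the halide-sensitive YFP; corrector assay measuring rescue of mutant channel to the surface after 24 h compound exposure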
PGC1a acetyl inh: inhibitors of PGC1a acetylation signal, primary screen, cell-based, U2OS, AlphaScreen, inhibitor mode | actives 0.17% (n = 350,000) | AlphaScreen anti-acetyl-lysine; with virally co-expressed GCN5 acetyltransferase | inhibition, % at 15.6 µM | AID 651687, 2012;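 active = every replicate shows inhibition of at least 40%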;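 also: 0% = neutral control wells and 100% = positive control wells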
Active calls of the source: *; . = not tested or not shown; [ ] = remark or other dose.

SMILES	GSIS activator	Env fusion inh	EWS-Fli inh	PAX8 reporter	F508del corr	PGC1a acetyl inh
Cc1cc(N2CCN(Cc3ccccc3)CC2)n2nc(C)c(-c3ccccc3)c2n1	.	63*	.	.	.	5
C[C@@H]1CN([C@H](C)CO)S(=O)(=O)c2ccc(C#CCN(C)C)cc2O[C@H]1CN(C)C(=O)C1CC1	9	44[16.7 µM]	-1	.	0	-8
Cc1ccc(-c2ccc([C@H]3[C@@H](CO)N4CCCCN(C(=O)Nc5cccc(F)c5)C[C@H]34)cc2)cc1	-5	.	15	108*	8.0*	-26
Cc1cccc(NCc2ccccc2O)c1	.	.	.	.	.	-14
O=S(=O)(N[C@H]1CC[C@@H](CCn2cc(-c3cccc(F)c3)nn2)O[C@@H]1CO)c1ccc(Cl)cc1	-34	23[16.7 µM]	7	30	-3	-2
CC[C@]1(C(=O)OC)[C@H]2C(=O)N(Cc3ccccc3)C(=O)[C@H]2[C@H]2CN=C(SCc3ccc(C)cc3)N21	-10	69*	5	5	0	-12
COc1ccc2cc1Oc1ccc(cc1)C[C@H]1c3c(cc4c(c3Oc3cc5c(cc3OC)CCN(C)[C@@H]5C2)OCO4)CCN1C	.	13	16	2	6	-40
COc1ccc(/C=N/NC(=O)CCSc2nc3ccccc3s2)cc1OC	54*	2	-5	-10	6	-2
COc1ccc(CCC(C)NCCc2ccc(Cl)cc2Cl)cc1 (configuration not stated)	-10	55*	32	48	-4	.
CCCCCCC1CCC(C(=O)NC(CCSC)C(=O)NC(C(=O)OC)C(C)C)CC1 (configuration not stated)	.	57*	.	.	.	-1
CS(=O)(=O)c1ccc(C(=O)OCC(=O)Nc2cccnc2Cl)cc1[N+](=O)[O-]	118*	.	.	.	.	.

Bioassay records deposited in PubChem by Broad Institute.
